Measurements taken from the supplement of paper PMC10338343.
± gives the standard deviation.

Tested on: EfPiwi piRISC loaded with piRNA #1 (26 nt)
Test: pre-steady-state target cleavage rate (min^-1); auxiliary factor: 500 nM Ephydatia muelleri Gtsf1; guide: piRNA #1 5'p-UGAGGUAGUAGGUUGUAUAGUAUCCA; MIWI and MILI are mouse PIWI proteins and EfPiwi is from a freshwater sponge; tags in brackets are library labels; higher = faster piRNA-guided slicing of the target
Outline: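 Cleave-'n-Seq measured uncleaved targets by sequencing after a transcribed, DNA-blocked target RNA library […] was mixed with 1 nM active affinity-purified piRISC holding one synthetic guide, with or without 500 nM GTSF1 partner protein, at 33 °C in HEPES–potassium acetate buffer for 0–8 or 0–960 min. Counts were normalised to depth and to weakly complementary targets, three trials were pooled, and k3 was capped at 0.0001 min^-1. A burst-and-steady-state fit gave the pre-steady-state cleavage rate.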

GGAGACCAUACAAUACAACCUACUACCUGA and GGAGUGGAUACUAUACAACCUAGUACCUGA are within error of each other in “pre-steady-state target cleavage rate” value: 0.00286 ± 0.0028 for the first, 0.00271 ± 0.001 for the second.

GGAGAGGAUACUAUACAAGCUACUACCUGA and GGAGAGGAAACUAUACAACGUACUACCUCA are within error of each other in “pre-steady-state target cleavage rate” value: 0.00442 ± 0.0019 for the first, 0.00339 ± 0.0016 for the second.

GGAGACGAAACUAUACAACCAACUACCUCA and GGAGUGGAUACUAUACAUACCUACUACCUCA are within error of each other in “pre-steady-state target cleavage rate” value: 0.0068 ± 0.0036 for the first, 0.0107 ± 0.0063 for the second.

“GGAGACGAUACUAUACAACCUACUUGGAGA [g7:g24:cont:t1A]” and GGAGUGGAUACUAUACAGACCUACUACCUCA are within error of each other in “pre-steady-state target cleavage rate” value: 0.00429 ± 0.0022 for the first, 0.0116 ± 0.0053 for the second.

Compared with GGAGACCAUACAUAUACAACCUACUACCUCA, GGAGACCUAUGAUAUGUUCCUACUACUCUCA is lower in “pre-steady-state target cleavage rate” value: 0.0645 ± 0.025 for the first, less than 0.0001 for the second.

GGAGUGGAUACUAUACAACCUACUAGGUCA and GGAGUGGAUACUAUACAUCCAACUACCUCA are within error of each other in “pre-steady-state target cleavage rate” value: 0.00356 ± 0.002 for the first, 0.00457 ± 0.0019 for the second.

GGAGACCAUACUAUACAACCACUACCUCA and GGAGACGAUACUAUACAACCUAGUACGUCA are within error of each other in “pre-steady-state target cleavage rate” value: 0.00558 ± 0.0034 for the first, 0.00328 ± 0.0016 for the second.

GGAGUGGAUACUAUACAACCUCACUACCUCA and GGAGACGAUACUAUACAACCCUACUACCUCA are within error of each other in “pre-steady-state target cleavage rate” value: 0.00417 ± 0.0022 for the first, 0.00604 ± 0.0029 for the second.

First: GGAGACCUAACUAUACCAACCUACUACCUCA
Second: GGAGACCUAUGUAUACAACCUACAUGCUCA
The “pre-steady-state target cleavage rate” value of the first is higher: 0.00536 ± 0.0036 for the first, less than 0.0001 for the second.

GGAGACCUAACUAUACAACCUAGUAGCUCA and GGAGACCAUACAUUACAACCUACUACCUCA are within error of each other in “pre-steady-state target cleavage rate” value: 0.00484 ± 0.0035 for the first, 0.0108 ± 0.0045 for the second.

GGAGACCAUACUAUACAACCUAGUAGCUCA and GGAGACCUAACUAUACAACCUUCUACCUGA are within error of each other in “pre-steady-state target cleavage rate” value: 0.00225 ± 0.0017 for the first, 0.00465 ± 0.0036 for the second.

GGAGUGGAUACUAUACAAGCCUACUACCUCA and GGAGACCUAACUAUACAACCUUCUACCUCA are within error of each other in “pre-steady-state target cleavage rate” value: 0.0104 ± 0.0053 for the first, 0.00554 ± 0.0031 for the second.

GGAGAGGAUACUAUACAACCAACUUCCUCA and GGAGACCAUACUAUACAACCUACUAGGUCA are within error of each other in “pre-steady-state target cleavage rate” value: 0.00313 ± 0.0024 for the first, 0.00366 ± 0.0023 for the second.

GGAGACGAAACUAUACAACCUACUACCUGA and GGAGACGAUAGUAUACAACCUACUACGUCA are within error of each other in “pre-steady-state target cleavage rate” value: 0.00491 ± 0.0026 for the first, 0.0019 ± 0.0015 for the second.

GGAGAGGAUACUAUACAAGCCUACUACCUCA and GGAGACGAUACUAUACAACCUUCUACGUCA are within error of each other in “pre-steady-state target cleavage rate” value: 0.00835 ± 0.005 for the first, 0.00448 ± 0.0019 for the second.

Compared with GGAGUGGAUACUAUACAACCUAGUACCACA, GGAGACCAUACUAUACGAACCUACUACCUCA is higher in “pre-steady-state target cleavage rate” value: 0.0035 ± 0.0016 for the first, 0.0108 ± 0.0042 for the second.

GGAGACCUUACUAUACAAGCUACUACCUGA and GGAGACCAUACUAUACAACGCUACUACCUCA are within error of each other in “pre-steady-state target cleavage rate” value: 0.00346 ± 0.003 for the first, 0.0082 ± 0.0044 for the second.

GGAGAGGAUACUAUACAACCUACCACCUCA and GGAGAGGAUACUAUACAACCUUCUUCCUCA are within error of each other in “pre-steady-state target cleavage rate” value: 0.00459 ± 0.002 for the first, 0.00382 ± 0.0025 for the second.

GGAGACCAUACUAUACAACCUACCUACCUCA and GGAGACGAUACUAUACAACCUUCUACCUGA are within error of each other in “pre-steady-state target cleavage rate” value: 0.00424 ± 0.0022 for the first, 0.0056 ± 0.0024 for the second.

GGAGAGGAUACUAUACAACCUACUAGCUGA and GGAGACCUAACUAUACAACCUAGUACGUCA are within error of each other in “pre-steady-state target cleavage rate” value: 0.00408 ± 0.002 for the first, 0.00403 ± 0.0029 for the second.
